PubChem BioAssay (NCATS)
Records with an inconclusive call do not appear. Activity calls are given as the source filed them. Calls follow the shape of the dose curve; as a rule, active = well fitted cell-killing curve with a large enough effect; inconclusive = small, poorly fitted or top-dose-only effect, or effect the other way; inactive = no such curve, though single readings can be large or run the other way.

assay: Quantitative High-Throughput drug screen in 47 multiple myeloma cell lines against the NCATS MIPE library collection: INA6_PLB cell viability assay (AID 1918965; also: nearly all actives have a fitted effect of over 55% in size); conditions: INA6 myeloma viability, CellTiter-Glo ATP luminescence, 48 h; series mostly up to 45.8 µM
How it was run: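 Myeloma cells (500 per well) were exposed to MIPE 4.0 compounds by pin transfer and incubated 48 hours at 37C, 5% CO2. Viability was read as ATP by CellTiter-Glo luminescence, normalised to DMSO (100%) and media-only (0%) wells.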
Potency is read from the fitted curve at half-maximal effect.

Row | Compound | Potency
1 | C[C@@]12O[C@@H](C[C@]1(O)CO)n1c3ccccc3c3c4c(c5c6ccccc6n2c5c31)CNC4=O | 74.3 nM (active)
2 | CN1CC[C@@H](c2c(O)cc(O)c3c(=O)cc(-c4ccccc4Cl)oc23)[C@@H](O)C1 | 41.8 nM (active)
3 | Nc1nccc(Oc2ccc(NC(=O)c3c[nH]cc(-c4ccc(F)cc4)c3=O)cc2F)c1Cl | 18700 nM (active)
4 | CNC(=O)c1c(F)cccc1Nc1nc(Nc2cc3c(cc2OC)CCN3C(=O)CN(C)C)nc2[nH]ccc12 | 5900 nM (active)
5 | Cc1nc(Nc2n[nH]c3c2CN(C(=O)N[C@H](CN(C)C)c2ccccc2)C3(C)C)c2sccc2n1 | 5.9 nM (active)
6 | Cc1cn2c(-c3cn[nH]c3)cnc2c(Nc2ccc(C(=O)N3CCNCC3)cc2F)n1 | 16600 nM (active)
7 | COc1cc(=C2C=c3ccccc3=N2)[nH]c1=Cc1[nH]c(C)cc1C | 1180 nM (active)
8 | CC[C@H]1CN2CCc3cc(OC)c(OC)cc3[C@H]2C[C@@H]1C[C@@H]1NCCc2cc(OC)c(OC)cc21 | 52.6 nM (active)
9 | OCc1ccc(-c2ccc(-c3ccc(CO)s3)o2)s1 | 2640 nM (active)
10 | Cn1cc(-c2[nH]c3cc(NC(=O)[C@H](N)C4CCCCC4)cc4c3c2C=NNC4=O)cn1 | 209 nM (active)
11 | Nc1nc(Nc2ccc(S(N)(=O)=O)cc2)nn1C(=O)c1c(F)cccc1F | 1480 nM (active)
12 | O=C(NCCCNc1nc(Nc2cccc(NC(=O)N3CCCC3)c2)ncc1I)c1cccs1 | 662 nM (active)
13 | CC(C)(C)OC(=O)Nc1ccc(-c2cc(C(=O)NCCCCCCC(=O)NO)no2)cc1 | 469 nM (active)
